Molecules are shown by their SMILES. Hit rate of the full screen: of about 220,000 compounds, about 2,000 (0.91%) were called active. Not shown: some 2% with an inconclusive outcome. Cut-off read from the data, not from the text of the source: inconclusive = inhibition above about 80% without an active follow-up result; inactive = below that; test concentration not stated here. Only a sample is shown. Potency and affinity values are given separately.

We go through 98 compounds from PubChem BioAssay AID1626 (SRMLSC, 2009).

The experiment can be described thus: M. tuberculosis H37Rv growth inhibitors, H37Rv strain (AID 1626).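 Note: bacteria incubated seven days before Alamar blue readout; 0% = bacteria only wells and 100% = bacteria with antibiotic wells.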 Conditions: hits give high values, concentration not given here.
As a reminder, the inhibition is the drop in the measured response relative to a control, in per cent. As to `CCc1ccc(NS(=O)(=O)c2ccc(OC)c(C)c2)cc1`, the inhibition is 16.8% (inactive). With `Cc1nn(C(=O)c2c(-c3ccccc3)noc2C)c(C)c1N=Nc1cc(C(F)(F)F)cc(C(F)(F)F)c1`, the inhibition is 4.12% (inactive). As to `COC(=O)CNC(=O)C1CCN(c2nc(C)cc(C)n2)CC1`, the inhibition was -8.28% (inactive). With `CCOC(=O)CN1C(=O)C(CC)Oc2ccccc21` (stereo not drawn), the inhibition was -1.23% (inactive). As for `CCOC(=O)N1c2ccccc2C=CC1OCC` (stereo not drawn), the inhibition was -8.15% (inactive). With `O=C(CN1CCN(c2ccccc2Cl)CC1)NC1CCCc2ccccc21` (stereo not drawn) the figure was 14.2% (inactive); with `CCCC1(CCC)C(=O)NC(=NCc2ccccc2)NC1=O`, -6.66% (inactive).

As to `CCCCOc1cccc(C(=O)O)c1`, the inhibition is -6.88% (inactive). With `CCCCOc1cccc(-c2nnc(N)s2)c1` the figure was 37.6% (inactive); with `C=CCCCCCCCC(=O)OC`, -15.6% (inactive). As to `O=C(CSc1n[nH]c(-c2cccs2)n1)NCc1ccc2c(c1)OCO2`, the inhibition was 6.67% (inactive). On to `CCOC(=O)Nc1c(C)n(C)n(-c2ccccc2)c1=O`, for which the inhibition was -5.08% (inactive). For the compound `O=C(OCC#CCSc1nnc(-c2cccc3ccccc23)o1)c1ccco1`, the inhibition was 64.9% (inactive).

Take `O=C(OCc1nnc(-c2ccccc2)o1)c1ccco1`: the inhibition is 5.59% (inactive). The same measure for `Cc1ccc(-c2nnc(-c3ccc(NC(=O)c4ccco4)cc3)o2)cc1`: 6.39% (inactive).

Consider `COC(=O)c1ccccc1NC(=O)CSc1nnc(-c2ccc(C)cc2)o1`, for which the inhibition was 6.5% (inactive). `Cc1ccc(CN2CCc3c(OCC(=O)Nc4cc(C)ccc4C)cccc3C2=O)cc1`: the inhibition was 4.57% (inactive). Consider `CC1CCCCN1S(=O)(=O)c1ccc(S(=O)(=O)N2CCN(c3ccccc3)CC2)cc1` (stereo not drawn), for which the inhibition is -4.53% (inactive). The same measure for `O=C(c1ccco1)N1CCN(S(=O)(=O)c2ccc(C3CCCCC3)cc2)CC1`: -4.85% (inactive); for `CCOc1ccc(N2C(=O)CNC2=S)cc1`: -2.82% (inactive). Take `CCOc1ccc(N2CC(=O)N(c3ccc(OCC)cc3)CC2=O)cc1`: the inhibition was -2.5% (inactive). With `CCOC(=O)c1cnc2ccc(OCC)cc2c1NCc1cccnc1` the figure was 10.7% (inactive); with `CCOC(=O)c1cnc2ccc(OC)cc2c1NCc1ccccc1`, 20.8% (inactive); with `CCSc1nnc(NC(=O)C2Cc3ccccc3CN2C(=O)c2ccco2)s1` (stereo not drawn), -9.18% (inactive).

On to `COC(=O)CC1COc2ccccc2N1C(=O)c1ccc(OC)cc1` (stereo not drawn), for which the inhibition was -4.78% (inactive).

With `COc1ccccc1C1C([N+](=O)[O-])=C(N)Oc2c1c(=O)oc1ccccc21` (stereo not drawn), the inhibition was -2.62% (inactive). Turning to `N#CC1=C(N)NC(SCC(=O)c2ccc(Cl)cc2)=C(C#N)C12CCCC2`, the inhibition was 21.4% (inactive).

With `N#CC1=C(N)NC(SCC(=O)c2ccc(Br)cc2)=C(C#N)C12CCCCC2`, the inhibition is 79.4% (inactive). With `CCN(CC)CCOC(=O)c1ccc(NC(=O)c2cn(-c3ccccc3)nc2-c2cccs2)cc1` the figure was 31.3% (inactive). For `Cc1c(CN2CCCCC2C)c(=O)n(-c2ccccc2)n1C` (stereo not drawn), the inhibition was -1.26% (inactive). `Cc1nc2ccc(NC(=O)c3ccco3)cc2s1`: the inhibition was 5.89% (inactive).

`CCCC(=O)Nc1nc2ccc(NC(=O)c3ccc(Br)o3)cc2s1`: the inhibition was -1.78% (inactive).

As to `Cc1nc2ccc(NC(=O)N(C)c3ccccc3)cc2s1`, the inhibition is 76.8% (inactive).

As to `CNC(=O)Nc1ccc2nc(C)sc2c1`, the inhibition is -3.76% (inactive). Regarding `Cc1cc(N2CCN(C)CC2)nc2ccc(NC(=O)c3cccnc3Cl)cc12`, the inhibition was -11.1% (inactive).

For the compound `CCN1CCN(c2cc(C)c3cc(NC(=O)c4cccnc4Cl)ccc3n2)CC1`, the inhibition is -2.95% (inactive). `Cc1cc(N2CCN(C)CC2)nc2ccc(NC(=O)c3ccc(Br)o3)cc12`: the inhibition is 5.2% (inactive).

`CCN1CCN(c2cc(C)c3cc(NC(=O)c4ccc(Br)o4)ccc3n2)CC1`: the inhibition was -5.55% (inactive). With `COC(=O)/C=C1\C(=O)N(c2nc3ccccc3s2)C(=S)N1c1ccc(F)cc1` the figure was 3.22% (inactive); with `O=C(N/C(=C\c1ccccc1)C(=O)N1CCN(CCO)CC1)c1ccccc1`, -6.53% (inactive). Turning to `Cn1cc(C(=O)NP(=O)(N2CCOCC2)N2CCOCC2)c2ccccc21`, the inhibition is 4.83% (inactive). The same measure for `CCc1nc(SCc2ccc(C(=O)OC)o2)n[nH]1`: 1.73% (inactive); for `COc1cc(C(=O)Nc2ccc(-n3cnnn3)c(C)c2)cc(OC)c1OC`: -2.46% (inactive); for `Cc1ccc2[nH]c(=O)c(CN(Cc3ccco3)S(=O)(=O)c3c(C)ccc4nsnc34)cc2c1`: 1.42% (inactive). Regarding `COc1ccc(NC(=O)C/C(C)=N/NC(=O)C(=O)NC(C)C)c(OC)c1`, the inhibition is -3.77% (inactive). As for `CCOc1ccc(NC(=O)c2cnccn2)cc1`, the inhibition is 7.63% (inactive). With `CCCCOC(=O)c1ccc(NC(=O)c2cnccn2)cc1` the figure was 79.1% (inactive); with `O=C(O)Cc1ccc(NC(=O)c2cnccn2)cc1`, 2% (inactive).

As to `CCOC(=O)c1ccc(NC(=O)c2cnccn2)cc1`, the inhibition was 38.2% (inactive). With `COCCNc1ccc(-c2nn(C)c(=O)c3ccccc23)cc1[N+](=O)[O-]` the figure was -0.74% (inactive); with `CN1CCN(C(=O)c2ccc(N3CCCC3=O)cc2)CC1`, -13.8% (inactive). In the case of `COc1c(C)cccc1C(=O)Nc1ccc(N2CCOCC2)c(Cl)c1`, the inhibition is 6.42% (inactive).

Take `C/C(=N/NC(=O)CNC(=O)CCc1ccccc1)c1ccc(Cl)cc1`: the inhibition is -2.99% (inactive). With `O=C(Oc1ccccc1)c1c(Cl)cccc1P(=O)(O)O` the figure was -3.52% (inactive); with `CCCc1nnc(-c2cc(OC)c(OC)c(OC)c2)o1`, 0.88% (inactive); with `Nc1nnc(SCCCC(=O)c2ccc(F)cc2)s1`, 7.95% (inactive).

For the compound `Nc1nnc(SCCCC(=O)c2ccc(Br)cc2)s1`, the inhibition was 0.26% (inactive). With `Cc1c(C(=O)O/N=C(\N)c2ccccn2)cccc1[N+](=O)[O-]`, the inhibition is -0.03% (inactive). Turning to `Cc1c(C(=O)Nc2cccc3cccnc23)oc2ccccc12`, the inhibition was -1.97% (inactive). `CCc1nc2ccccc2c(C(=O)Oc2cccc3cccnc23)c1C`: the inhibition is 22.1% (inactive). In the case of `O=[N+]([O-])c1ccccc1OCCOCCOc1cccc2cccnc12`, the inhibition was -5.36% (inactive). For the compound `NC(=O)c1ccc(Oc2cccc3cccnc23)c([N+](=O)[O-])c1`, the inhibition is 49.5% (inactive).

For `COc1ccc(CSc2cccc3cccnc23)cc1[N+](=O)[O-]`, the inhibition is -0.94% (inactive). `COc1ccccc1NC(=O)N1CCN(c2ccc(F)cc2)CC1`: the inhibition was 4.69% (inactive). In the case of `COCCCNC(=S)N1CCC(NC(=O)c2ccco2)CC1`, the inhibition was 0.03% (inactive).

Consider `CCCCOC(=O)N/N=C/C=C/c1ccccc1`, for which the inhibition is 5.74% (inactive). In the case of `COc1ccc2[nH]cc(CCNC(=S)NC3CCCC3)c2c1`, the inhibition was 4.31% (inactive). As to `NNC(=O)c1ccc(Cn2cc(Br)cn2)o1`, the inhibition was -4.47% (inactive). The same measure for `CCn1cnc2cc(NCc3cccs3)ccc21`: 3.06% (inactive). Regarding `CN(C)C(CNC(=S)Nc1cccc(Cl)c1)c1ccccc1` (stereo not drawn), the inhibition is 3.58% (inactive).

In the case of `Nc1cc2c(cc1C(=O)c1cccc(Br)c1)OCCO2`, the inhibition was 4.56% (inactive).

With `Cc1ccc(NS(=O)(=O)c2cc(NC(=O)c3cc4c(s3)CCCC4)ccc2C)c(C)c1`, the inhibition was 6.18% (inactive). Regarding `COc1ccc(NC(=O)c2cccc(S(=O)(=O)Nc3ccc(Br)cc3)c2)cn1`, the inhibition is 7.12% (inactive).

`O=C(Nc1cccc(S(=O)(=O)Nc2ccc(Cl)cc2)c1)c1ccc[n+]([O-])c1`: the inhibition is 8.19% (inactive). Take `Cc1ccc(NS(=O)(=O)c2cc(C(=O)Nc3cccc(N(C)S(C)(=O)=O)c3)ccc2C)c(C)c1`: the inhibition was 8.69% (inactive).

Turning to `CS(=O)(=O)N1CCCC(C(=O)NCCN2CCC(Cc3ccccc3)CC2)C1` (stereo not drawn), the inhibition was 3.9% (inactive). With `CCN(CC)C(=O)C(=O)c1ccn(-c2c(C)csc2C(=O)OC)c1`, the inhibition is 10.3% (inactive).

In the case of `COc1cccc(/C=C(\C#N)C(=O)NC2CCS(=O)(=O)C2)c1` (stereo not drawn), the inhibition was -1.08% (inactive).

Regarding `Fc1ccc(C2C3=C(Nc4ncnn42)c2ccccc2OC3c2ccncc2)cc1` (stereo not drawn), the inhibition was 1.81% (inactive). As to `Brc1ccc(C2C3=C(Nc4ncnn42)c2ccccc2OC3c2ccncc2)cc1` (stereo not drawn), the inhibition is 3.46% (inactive). The same measure for `Cc1ccc(C2c3c(oc4ccccc4c3=O)C(=O)N2c2nncs2)cc1` (stereo not drawn): -7.54% (inactive); for `COc1ccc(CCNC(=O)c2cc(-c3ccccc3OC)on2)cc1OC`: -17.8% (inactive); for `COc1ccc(C(=O)O/N=C2\CCS(=O)(=O)c3sccc32)cc1`: -3.81% (inactive). Turning to `O=S1(=O)CCC(=Nc2ccc(Cl)cc2)c2ccsc21`, the inhibition is 3.58% (inactive). Turning to `COc1ccc(Cl)cc1S(=O)(=O)Oc1ccc(NC(C)=O)cc1`, the inhibition was -3.14% (inactive). Regarding `C=CCSc1nc(NC)c2sccc2n1`, the inhibition was 64.3% (inactive). With `C=CCNc1nc(SC)nc2ccsc12` the figure was 19.7% (inactive); with `Cc1oc(C)c(C(=O)O)c1COc1ccc(C(=O)O)cc1`, -4.93% (inactive); with `CN(C)c1oc(COc2ccc(F)cc2)nc1C#N`, 0.53% (inactive). `COc1ccccc1NC(=O)COC(=O)[C@@H]1CCCN1C(=O)c1cccs1`: the inhibition was 2.35% (inactive). With `COc1ccc(CCNC(=O)CSc2cn(Cc3ccccc3)c3ccccc23)cc1OC` the figure was 0.69% (inactive); with `CCOC(=O)CSc1nnc(-c2ccc(S(=O)(=O)N3CCOCC3)cc2)n1-c1ccccc1`, 14.9% (inactive); with `CC1CCCCN1CC(=O)Nc1ccc(N2CCCCCC2)cc1` (stereo not drawn), 7.03% (inactive).

Regarding `O=C(CNCC1CCCCC1)Nc1ccc(N2CCCCC2)cc1`, the inhibition was 5.47% (inactive). As to `O=[N+]([O-])c1ccc(Sc2ccccc2)nc1`, the inhibition was 1.27% (inactive). Consider `O=[N+]([O-])c1ccc(Sc2nnnn2-c2ccccc2)c(Cl)c1`, for which the inhibition is -0.26% (inactive). For the compound `O=C(COC(=O)c1cncc(Br)c1)NC1CCCCC1`, the inhibition is 0.66% (inactive). As for `Cn1cc(/C=N\NC(=O)C2COc3ccccc3O2)c2ccccc21` (stereo not drawn), the inhibition is 11.9% (inactive).
